Screening data deposited in PubChem BioAssay by National Center for Advancing Translational Sciences (NCATS).
Rows were chosen to be rich in hits. Some 4.7% of all compounds tested hit in one or more screens of this group.
D1 ag: agonists of human D1 dopamine receptor; P21728; activation, % at 2 µM; actives 1% (n = 360,000); HEK293 T-REx D1 cells, calcium flux, agonist mode; note: 0% is about no effect
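Tetracycline-induced HEK293 TREx D1 cells, force-coupled to calcium signalling, were dye-loaded with a no-wash calcium kit. Compound was pin-added after a 10 s baseline. Fluorescence was read kinetically at 1 cycle/s for 180 s, with calcium rises flagged as agonism.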
TRHR enhancer: TRH receptor (human) allosteric enhancement; P34981; TRHR cells, fluo-8 calcium fluorescence, EC20 TRH enhancement; enhancement, % at 2 µM; actives 0.66% (n = 360,000); in the data active = enhancement above about 30%; note: 0% is about no effect
Target sequence (P34981 whole entry, looked up): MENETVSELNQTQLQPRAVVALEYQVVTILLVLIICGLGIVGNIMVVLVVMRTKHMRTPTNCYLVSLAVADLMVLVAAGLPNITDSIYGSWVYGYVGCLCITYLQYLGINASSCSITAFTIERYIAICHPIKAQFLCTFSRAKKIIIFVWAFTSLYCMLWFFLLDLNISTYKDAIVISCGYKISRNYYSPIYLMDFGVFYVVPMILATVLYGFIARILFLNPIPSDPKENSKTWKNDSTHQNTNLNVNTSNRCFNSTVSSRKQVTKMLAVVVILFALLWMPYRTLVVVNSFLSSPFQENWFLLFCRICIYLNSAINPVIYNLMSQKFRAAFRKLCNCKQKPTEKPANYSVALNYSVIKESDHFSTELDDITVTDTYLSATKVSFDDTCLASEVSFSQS
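TRHR-expressing cells loaded with fluo-8 calcium dye were read kinetically (ex 480/em 530) during compound addition, then stimulated with an EC20 of TRH (10 nM final). Enhancement of the Gq-mediated intracellular calcium response was scored.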
TRHR ag: activates the human TRH receptor | TRHR cells, calcium flux fluo-8, FDSS agonist mode | AID 493084 | P34981 | actives 0.18% (n = 360,000) | activation, % at 2 µM; note: 0% is about no effect
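Agonist-mode FDSS calcium read (Ex 480/Em 530, 1 s cycles) in 1536-well TRHR cells with fluo-8 dye, after 10-cycle baseline and 23 nL compound addition; TRH at EC20 (10 nM final) added afterwards for the enhancer phase.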
D1 potentiator: potentiators of human D1 dopamine receptor. P21728. HEK293 TREx D1 cells, calcium flux, dopamine EC20 potentiation. potentiation, % at 10 µM. actives 0.036% (n = 360,000). AID 504651; in the data active = potentiation above about 30%; note: 0% is about no effect
D1 antag: blocks dopamine activation of the human D1 receptor; actives 3.2% (n = 360,000); P21728; HEK293 TREx D1 cells, calcium flux, dopamine EC80; stronger effect = lower value; AID 504652; activity change, negative = inhibition, % at 10 µM; in the data active = activity change below about -30%; note: % is set by controls: 0 for no effect and ±100 for the full control effect
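HEK293 T-REx cells expressing inducible, force-coupled D1 receptor; no-wash Ca dye, 30–90 min RT. Cmpd → 180 s read at 1 Hz → EC80 DA → 180 s read.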
Numbers without * were called inactive; · = no result shown. Cut-off read from the data, not from the text of the source, unless noted: active = activation above about 30%; inactive = the rest.

SMILES	D1 ag	TRHR enhancer	TRHR ag	D1 potentiator	D1 antag
CCN(CC)S(=O)(=O)c1ccc(C)c(NC(=S)NC2CCCCC2)c1	16	-6	2	-6	-80*
CNCCC1Sc2ccccc2Oc2ccccc21 (stereo not given)	81*	12	1	-8	11
CC(C)CN(C(=O)CN1CCN(S(=O)(=O)c2ccc3ccccc3c2)CC1)c1c(N)n(CC(C)C)c(=O)[nH]c1=O	0	-1	0	-5	-88*
COc1ccc(S(=O)(=O)N(CC(=O)NCCSc2ccccc2)c2ccc(Cl)cc2)cc1	36*	6	-1	2	-8
CC1CCCCC1NC(=O)c1nn(C)c2c1CS(=O)(=O)c1ccccc1-2 (stereo not given)	-1	-35	0	-1	-14
COCCC(=O)N1CCC(Oc2ccc(C(=O)N(C)CCCC3CCCC3)cc2)CC1	21	9	-1	-6	-33*
CCN(CC)c1ccc(C(=O)NCc2ccc3c(c2)CCN3C(C)=O)cc1	-1	-2	-1	0	15
O=C(Nc1ccc(F)cc1)c1ccc2c(=O)n3c(nc2c1)CCCCC3	4	-14	0	-11	-6
O=C(COC(=O)CCC(=O)c1ccc(F)cc1)Nc1cccc(S(=O)(=O)N2CCOCC2)c1	7	33*	0	0	-1
CC(C)(C)OC(=O)N(c1cccc2cccnc12)S(=O)(=O)c1ccccc1Br	1	11	0	0	30
CCOCc1c(C(=O)Nc2cc(OCC)c(N3CCOCC3)cc2OCC)oc2ccccc12	2	-10	0	-4	1
O=C(CSc1ccccc1F)NNC(=O)c1ccncc1	1	5	0	3	5
Cc1ccc(S(=O)(=O)n2nc(OC(=O)c3cccs3)cc2N)cc1	22	9	-1	-10	4
C=CCC(CC=C)(CNC(=O)C(=O)Nc1cc(C)ccc1OC)c1ccc(OC)c(OC)c1	10	1	3	0	-1
Nc1c(C(=O)N/N=C/c2cccnc2)oc2nc(-c3ccco3)cc(-c3ccco3)c12	4	-12	3	-3	-31*
Nc1c(C(=O)N/N=C/c2cccnc2)oc2nc(-c3ccccc3)cc(-c3ccco3)c12	1	-1	1	-10	-2
O=C(/C=C/c1ccccc1)NC1CC2CCCC(C1)N2Cc1ccccc1 (stereo not given)	2	-22	0	-10	-96*
CCN(CC)S(=O)(=O)c1cc(NC(=O)CNc2cccc(S(=O)(=O)N3CCOCC3)c2)ccc1C	7	-11	1	-1	-14
Cc1ccc(-c2nnc(SCCOc3ccccc3)o2)cc1	81*	3	-1	3	2
CCOC(=O)C1(CC2CC2)CCN(S(=O)(=O)/C=C/c2ccccc2)CC1	9	-3	0	-11	-80*
CCOc1ccc(NC(=O)CN(C)C(=O)c2ccccc2Cc2ccccc2)cc1OCC	6	9	0	·	-45*
COc1ccc(C2N3CC4(C)CN2CC(C)(C3)C4)cc1OC (stereo not given)	2	6	0	4	-36*
Cn1c2cc(C=O)sc2c2cnn(Cc3ccccc3F)c(=O)c21	0	4	-1	1	10
O=C(/C=C/c1ccc(Cl)cc1Cl)NC(=S)Nc1ccccn1	3	1	1	-6	-44*
CCOC(=O)c1cccc(NC(=O)NC(C)c2c(-n3cccc3)sc3c2CCN(C)C3)c1 (stereo not given)	36*	3	-1	-3	1
SMILES	D1 ag	TRHR enhancer	TRHR ag	D1 potentiator	D1 antag
COc1ccc(CCN(C)C(=O)Cc2ccc(-c3ccccc3)cc2)cc1OC	10	-3	1	-2	-31*
COc1cc(CN2CCNC(=O)C2CC(=O)NCCCC2CCCC2)cc(OC)c1 (stereo not given)	0	-5	0	-3	11
CC(Sc1nnc(-c2cccnc2)n1-c1ccccc1F)C(=O)N1CCCc2ccccc21 (stereo not given)	3	37*	0	2	1
CCC(C(=O)Nc1cc(-c2cn3cccnc3n2)ccc1C)c1ccccc1 (stereo not given)	1	-3	0	-3	-3
Cc1n[nH]c(C)c1S(=O)(=O)N(CC(=O)NCc1ccccc1Cl)c1ccc(C(C)C)cc1	4	8	-1	3	22
CCN(CC(=O)NCc1cccs1)C(=O)c1ccc(NS(=O)(=O)c2ccc(C(C)=O)cc2)cc1	1	3	0	-7	-7
Cc1ccc(NC(=O)COC(=O)Cn2c(C)csc2=O)cc1C	3	0	-1	-2	-35*
CC(C)c1ccc(C2C3=C(CC(c4ccco4)CC3=O)Nc3nc(C(F)(F)F)nn32)cc1 (stereo not given)	7	0	-1	-4	0
Cc1ccc(NC(=S)NC2CC3CCCC(C2)N3Cc2cccs2)cc1 (stereo not given)	14	-3	6	-10	-87*
CCOC(=O)c1ccc(NC(=O)CCC(=O)N2Cc3ccccc3Oc3ncccc32)cc1	37*	14	-1	3	9
O=C(NCc1ccc2c(c1)OCO2)c1cccc(S(=O)(=O)N2CCCC2)c1	0	-1	0	-2	8
Cc1noc(C)c1S(=O)(=O)N(CC(=O)NCc1ccccc1)c1ccc(C(C)C)cc1	5	-16	1	-1	10
COc1ccc(NC(=O)c2oc3ccccc3c2NC(=O)COc2ccc(F)cc2)c(OC)c1	3	39*	0	0	5
O=C(NN1CCCCC1)c1cccc(COc2ccc(Cl)cc2)c1	5	2	1	-3	-31*
Cc1c(C(=O)NCc2ccccc2Cl)sc2nc3n(c(=O)c12)CCC3	1	-4	0	-4	-7
Cc1cc(C)nc(NC(=NCCc2c[nH]c3ccc(Cl)cc23)NC(=O)c2ccccc2C)n1	-1	-9	2	-2	1
Cc1ccc2c(Cl)c(C(=O)NC3CC3)sc2c1	0	5	-1	-3	6
O=C(Nc1ccccc1C(=O)Nc1nnc(C(F)(F)F)s1)c1ccccc1	26	-4	2	-5	-39*
CN(CC(=O)Nc1cccc(C#N)c1)Cc1ccc(Cl)cc1	1	0	0	-11	-42*
COC(=O)C1SCC2C(=O)N(Cc3ccccc3)CC(=O)N21 (stereo not given)	2	1	0	-1	-1
COc1ccc(OC)c(NC(=O)CNC(=O)Cn2c(C)cc3ccccc3c2=O)c1	1	12	-1	-3	-1
O=C(Nc1cccc(-c2ccc(N3CCOCC3)nn2)c1)c1ccccc1	0	4	0	0	15
